Laboratory results published in publication PMC4336329 (PLoS ONE, 2015).
Among all 310,000 compounds or so, about 14,000 (4.5%) showed an effect of 50% or more. Effects have a minus sign here. The list comes from a sample in which strong results are over-represented; it also holds similar structures and randomly drawn compounds.

Biological target: human ether-à-go-go-related gene (hERG) potassium channel (human, UniProt Q12809)
Assay: primary screen, population patch clamp on CHO cells stably expressing hERG; higher = less effect of the substance
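Further: peak tail current of the secondary pulse compared with the same well before compound.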

human ether-à-go-go-related gene (hERG) potassium channel, sequence (Q12809 whole entry, looked up): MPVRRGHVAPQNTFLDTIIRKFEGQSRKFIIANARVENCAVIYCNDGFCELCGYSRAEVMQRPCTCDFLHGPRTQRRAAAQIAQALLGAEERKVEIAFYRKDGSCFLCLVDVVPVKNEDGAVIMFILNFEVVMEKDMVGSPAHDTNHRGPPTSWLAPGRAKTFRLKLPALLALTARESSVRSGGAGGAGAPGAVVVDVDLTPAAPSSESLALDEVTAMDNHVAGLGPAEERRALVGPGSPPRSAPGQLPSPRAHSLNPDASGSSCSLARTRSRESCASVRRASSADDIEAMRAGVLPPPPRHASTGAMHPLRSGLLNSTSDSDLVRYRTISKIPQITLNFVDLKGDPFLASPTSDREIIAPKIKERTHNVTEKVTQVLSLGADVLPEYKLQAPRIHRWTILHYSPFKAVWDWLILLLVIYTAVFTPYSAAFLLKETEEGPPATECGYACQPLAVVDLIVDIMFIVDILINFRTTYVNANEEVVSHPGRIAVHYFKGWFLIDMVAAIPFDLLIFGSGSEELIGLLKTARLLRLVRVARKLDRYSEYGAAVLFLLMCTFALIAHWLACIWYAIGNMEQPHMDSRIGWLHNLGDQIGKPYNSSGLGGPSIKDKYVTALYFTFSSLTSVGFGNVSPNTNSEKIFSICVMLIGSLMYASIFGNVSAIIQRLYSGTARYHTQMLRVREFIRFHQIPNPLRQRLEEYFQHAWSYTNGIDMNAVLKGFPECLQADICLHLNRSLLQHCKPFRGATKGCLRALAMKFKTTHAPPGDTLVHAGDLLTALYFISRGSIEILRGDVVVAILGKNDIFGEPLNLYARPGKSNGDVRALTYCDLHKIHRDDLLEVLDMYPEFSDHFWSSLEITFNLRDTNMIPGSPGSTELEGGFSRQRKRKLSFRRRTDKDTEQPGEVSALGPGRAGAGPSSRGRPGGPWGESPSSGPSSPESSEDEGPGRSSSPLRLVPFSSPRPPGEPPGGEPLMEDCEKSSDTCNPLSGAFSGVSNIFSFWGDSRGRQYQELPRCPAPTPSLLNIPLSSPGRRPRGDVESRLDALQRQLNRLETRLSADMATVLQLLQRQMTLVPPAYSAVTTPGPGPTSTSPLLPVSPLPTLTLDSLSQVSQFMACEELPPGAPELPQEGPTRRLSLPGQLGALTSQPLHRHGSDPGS

Row | Compound | hERG current change (%, negative = inhibition) at 10uM
1 | COC(=O)C1CCN(C(=O)COC(=O)c2oc3ccc(OC)cc3c2C)CC1 | -17.3%
2 | COc1ccc(NC(=O)NNC(=O)c2ccccc2-n2cccc2)cc1OC | 25.4%
3 | Cn1c(=O)n(Cc2ccccc2F)c2ccccc21 | -16.3%
4 | Cn1c(SCC(=O)c2cc(Cl)c(Cl)s2)nnc1-c1ccco1 | -60.5%
5 | O=C(c1cc(-c2ccncc2)nc2ccc(Br)cc12)N1CCN(c2ccccn2)CC1 | -37.2%
6 | CC(Sc1ncn[nH]1)C(=O)Nc1ccc(Cl)cn1 (centres unmarked) | 2.06%
7 | O=c1c2cc(F)ccc2[nH]c(=S)n1CCCN1CCOCC1 | -3.61%
8 | Brc1cccc(CNc2nc3ccccc3n2CCN2CCOCC2)c1 | -76.3%
9 | Cc1ccccc1-n1c(-c2csc(C)c2C)n[nH]c1=S | 17.6%
10 | Fc1ccc(-c2noc(C3CCN(Cc4cccnc4)CC3)n2)cc1 | -51.5%
11 | Fc1ccccc1CCNCc1ccccc1 | 5.42%
12 | O=C(CN1CCN(C(=O)c2c(F)cccc2F)CC1)Nc1ccccc1F | -11.3%
13 | O=C(COC(=O)c1c[nH]c(=O)[nH]c1=O)NCc1ccccc1 | -12.2%
14 | CCc1ccc(NC(=O)C2CCN(S(=O)(=O)c3ccc4[nH]c(=O)ccc4c3)CC2)cc1 | 3.6%
15 | CCc1cccc(CC)c1NC(=O)COC(=O)Cc1ccsc1 | 21.2%
16 | COc1ccc(CCNc2ccc(C(CC(N)=O)NC(=O)Cc3ccc(Br)cc3)cc2[N+](=O)[O-])cc1 (centres unmarked) | 4.07%
17 | Cc1ccccc1N1CCN(C2CCCN(C(=O)CN3CCCC3=O)C2)CC1 (centres unmarked) | 5.78%
18 | COc1ccc(CCn2c(=N)c(C(=O)NCC3CCCO3)cc3c(=O)n4cccc(C)c4nc32)cc1OC (centres unmarked) | -80.9%
19 | O=C(CN1CCOCC1)Nc1ccccc1NC(=O)C1CCN(c2ncccn2)CC1 | 9.55%
20 | Oc1ccccc1Nc1ccccn1 | 6.88%
21 | O=C(CSc1nnc(CNc2ccc(F)cc2)o1)N1CCCc2ccccc21 | 2.24%

Row | Compound | hERG current change (%, negative = inhibition) at 10uM
22 | CN(C)C(/C=C/Nc1ccc(F)cc1)=C(C#N)C#N | -8.47%
23 | CCCCn1c(N)c(N(CC)C(=O)CCNC(=O)NC23CC4CC(CC(C4)C2)C3)c(=O)[nH]c1=O | 8.45%
24 | Cc1ccc(OCC(O)CN2CCN(c3ccc(C)cc3)CC2)cc1 (centres unmarked) | -28%
25 | CCOc1ccc(OCC(=O)Nc2ccc(OC)cc2[N+](=O)[O-])cc1 | 3.3%
26 | CCN(CC)c1ccc(CNCCc2ccccc2F)cc1.Cl | -5.46%
27 | COc1ccc(-n2cnc3cc(NS(=O)(=O)c4ccccc4)ccc32)cc1 | 7.83%
28 | COc1cc(OC)cc(Oc2ccc(S(=O)(=O)N3CCCCC3)cc2[N+](=O)[O-])c1 | 1.5%
29 | O=C(NCC(=O)N1CCN(c2ccccc2)CC1)c1ccc(Br)o1 | -39.9%
30 | CC(C)(C)CN1CCNC(=O)C1CC(=O)NCCN1CCCc2ccccc21 (centres unmarked) | 0.68%
31 | CCN(CC)CCCN1C(=O)C(O)=C(C(=O)c2sc(C)nc2C)C1c1ccco1 (centres unmarked) | -0.605%
32 | CC(C)CCN1CCN(Cc2cccc3cccnc23)CC1CCO (centres unmarked) | -26.2%
33 | CC(NS(=O)(=O)c1ccc(NC(=O)N2CCCCC2)cc1)c1ccccc1 (centres unmarked) | 3.56%
34 | O=C(C1=C[C@H](c2ccccc2)C[C@H](OCCCCO)O1)N1CCN(Cc2ccc3c(c2)OCO3)CC1 | -41.8%
35 | CCN(CC)c1ccc(NC(=O)CN2CCN(CC(=O)Nc3ccccc3F)CC2)cc1 | -64.9%
36 | O=C(COC(=O)c1ccc(O)cc1)NC1CCCC1 | 14%
37 | COC(=O)c1ccc(C(=O)NC2CCCc3c2cnn3-c2ccc(C)c(C)c2)cc1 (centres unmarked) | 6.54%
38 | COC(=O)c1ccccc1S(=O)(=O)N1CCC(C(=O)N2CCC2)CC1 | 3.96%
39 | Br.CCCCN1C2=NCCCN2c2ccccc21 | -54.5%
40 | COc1ccc(C(=O)NC(C)CCc2ccccc2)c(OC)c1 (centres unmarked) | -26.3%
41 | CCCCCn1c(-c2ccco2)nc2nc3ccccc3nc21 | -67.5%
